A short description of this experiment: qHTS Assay for Spectroscopic Profiling in A488 Spectral Region. The following applies: compound autofluorescence. The procedure, abridged: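 Read-out: relative fluorescence at 480/540 nm, expressed as Alexa 488 dye-equivalent concentration from a six-point A488 standard included per plate. Conditions: 100 mM Tris, pH 8.0; 15 min incubation, room temperature.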
(In qHTS, concentration-response curves come from the screen itself.)

Setting [1] is: max dye equivalency: Compound Type: qHTS ECL - SigmaAldrich, stronger effect = higher value unless noted, outcome: dye equivalency, Compound Type: qHTS ECL - MLSMR unless noted.

Hit rate of the full screen: of about 59,000 compounds, about 60 (0.1%) were called active. How the calls were made is not given here. The sample as a whole holds a higher share of actives than the screen did.

Consider `COCCn1c(=O)c(CCc2ccccc2)nc2cnc(N3CCNCC3)nc21`, for which, under setting [1], the outcome was “inactive [dye equivalency, Compound Type: qHTS ECL - Pharmacopeia]”.

In the case of `CN(Cc1ccco1)c1cc(-c2ccccc2C(F)(F)F)ncn1`, under setting [1], the outcome is “inactive [dye equivalency, Compound Type: qHTS ECL - Pharmacopeia]”.

For the compound `O=C(O)C1CCCCC1C(=O)Nc1ccc(Cl)cc1` (centres undefined), the outcome under setting [1] was “inactive [dye equivalency, Compound Type: qHTS ECL - DPISMR]”.

For the compound `Cc1nn(-c2ccccc2)c2c1C(=O)NC(=O)C(C)(C)C2`, under setting [1], the outcome was inactive.

`CCCOc1ccccc1C(=O)NCCCC(=O)O`: the outcome under setting [1] was inactive.

With `O=C(NC1(C(F)(F)F)N=C2SCCN2C1=O)c1ccco1` (centres undefined), the outcome under setting [1] was inactive.

`Clc1ccc(Cn2ncc3c(NCc4cccnc4)ncnc32)cc1`: the outcome under setting [1] was “inactive [dye equivalency, Compound Type: qHTS ECL - DPISMR]”.

In the case of `CCCOP(=O)(c1ccc(N(C)C)cc1)C(O)c1cc(OC)c(OC)c(OC)c1` (centres undefined), the outcome under setting [1] was “inactive [dye equivalency, Compound Type: qHTS ECL - DPISMR]”.

For the compound `COc1ccccc1-c1nc(NCc2cccs2)c2ccccc2n1`, the outcome under setting [1] was “inactive [dye equivalency, Compound Type: qHTS ECL - Pharmacopeia]”.

Take `CC(=O)N1CCC(C(=O)Nc2nc(-c3ccccc3)ns2)CC1`: the outcome under setting [1] was “inactive [dye equivalency, Compound Type: qHTS ECL - DPISMR]”.

Regarding `N#Cc1cccc(-c2ccc3ncnc(NCc4cccs4)c3c2)c1`, under setting [1], the outcome is “inactive [dye equivalency, Compound Type: qHTS ECL - Pharmacopeia]”.

Consider `COc1ncc2nc(-c3ccc(Cl)cc3)c(=O)n(-c3ccccc3)c2n1`, for which the outcome under setting [1] was “inactive [dye equivalency, Compound Type: qHTS ECL - Pharmacopeia]”.

As to `COc1ccc2c3c(c(=O)oc2c1OCC(=O)C(C)(C)C)CCCC3`, the outcome under setting [1] was “inactive [dye equivalency, Compound Type: qHTS ECL - DPISMR]”.

As for `CCOc1ccccc1-n1c(SCC(=O)N2CCCC2)nnc1-c1ccoc1C`, the result under setting [1] was inactive.

Turning to `CCOC(=O)N1CCC(NC(=O)CN2C(=O)COc3ccc(C(C)(C)C)cc32)CC1`, the outcome under setting [1] is “inactive [dye equivalency, Compound Type: qHTS ECL - DPISMR]”.

Regarding `CC1(C)CC(=O)C=C(NCc2ccncc2)C1`, under setting [1], the result was inactive.

As for `Oc1ccc2ccccc2c1C=NCc1c(O)ccc2ccccc12`, under setting [1], the outcome is “inactive [dye equivalency, Compound Type: qHTS ECL - NCI]”.

Take `COc1cccc(NS(=O)(=O)c2ccc3[nH]cc(C(=O)NCCCOC(C)C)c(=O)c3c2)c1`: the result under setting [1] was inactive.

Regarding `O=c1c2c(nc3n1CCCCC3)sc1c(O)cccc12`, the result under setting [1] was inactive.

Take `O=C(CN1CCN(c2ccc(F)cc2)CC1)Nc1cccc(C(F)(F)F)c1`: under setting [1], the outcome was “inactive [dye equivalency, Compound Type: qHTS ECL - DPISMR]”.

Regarding `CCc1c(C)nc(N)n2c(SCC(=O)N3CCN(c4ccccc4)CC3)nnc12`, the outcome under setting [1] was inactive.

For the compound `O=C(Nc1cccc(F)c1)N1CCC2(CC1)CCN(S(=O)(=O)c1ccccc1)CC2`, under setting [1], the outcome is “inactive [dye equivalency, Compound Type: qHTS ECL - Pharmacopeia]”.

Turning to `COc1ccc(-c2nnc(SCC(=O)c3ccco3)n2-c2ccccc2)cc1`, under setting [1], the result was inactive.

`CCn1c(SCC(=O)NCC2CCCO2)nc2cc(S(=O)(=O)N3CCCCC3)ccc21` (centres undefined): under setting [1], the result was inactive.

Consider `O=c1c(-c2cccs2)nc2cnc(Oc3ccccc3)nc2n1-c1ccccc1`, for which, under setting [1], the outcome was “inactive [dye equivalency, Compound Type: qHTS ECL - Pharmacopeia]”.

For `COCCn1c(=O)c(-c2cccc(F)c2)nc2cncnc21`, the outcome under setting [1] is “inactive [dye equivalency, Compound Type: qHTS ECL - Pharmacopeia]”.

For `CCCn1c(SCC(N)=O)nnc1C(C)C`, the outcome under setting [1] was inactive.

As to `C=CCNC(=O)CCCC(=O)NCC=C`, the outcome under setting [1] is “inactive [dye equivalency, Compound Type: qHTS ECL - DPISMR]”.

As for `CN1CCN2c3ccccc3Cc3ccccc3[C@@H]2C1`, the outcome is “inactive” (dye equivalency, Compound Type: qHTS ECL - Prestwick) and “inactive” (dye equivalency, Compound Type: qHTS ECL - SigmaAldrich).

Take `CSc1nc(O)c(Cc2ccccc2)c(=O)[nH]1`: the result under setting [1] was inactive.

Regarding `O=C(Cn1c(-c2ccc(Cl)cc2)noc1=O)N1CCN(c2ccccc2F)CC1`, the outcome under setting [1] was inactive.

For the compound `CCN(Cc1cc2cc(C)ccc2[nH]c1=O)S(=O)(=O)c1ccccc1`, the outcome under setting [1] was inactive.

Consider `CCCCOc1ccc(Cl)cc1CSc1nncn1N`, for which, under setting [1], the outcome was “inactive [dye equivalency, Compound Type: qHTS ECL - DPISMR]”.

Take `O=c1cc(-c2ccccc2)[nH]c2nc(Cl)ccc12`: the outcome under setting [1] is “inactive [dye equivalency, Compound Type: qHTS ECL - SigmaAldrich]”.

As to `CN(C)c1cc2c(Nc3ccc4c(cnn4Cc4ccccc4)c3)ncnc2cn1`, under setting [1], the outcome was “inactive [dye equivalency, Compound Type: qHTS ECL - SigmaAldrich]”.

With `Clc1ccccc1-c1cc(NCCN2CCOCC2)ncn1`, under setting [1], the outcome was “inactive [dye equivalency, Compound Type: qHTS ECL - Pharmacopeia]”.

As for `ClC(Cl)(Cl)C(N1CCN(c2ccccc2)CC1)N1CCN(c2ccccc2)CC1`, under setting [1], the outcome is “inactive [dye equivalency, Compound Type: qHTS ECL - NCI]”.

On to `CCNc1ncc2nc(CCc3ccccc3)c(=O)n(-c3ccc(OC)cc3)c2n1`, for which, under setting [1], the outcome was “inactive [dye equivalency, Compound Type: qHTS ECL - Pharmacopeia]”.

On to `CN1CCc2[nH]nc(-c3n[nH]c4c3CN(C)CC4)c2C1`, for which the outcome under setting [1] is “inactive [dye equivalency, Compound Type: qHTS ECL - NCI]”.

In the case of `CN(C)c1ncc2nc(-c3ccc(F)cc3)c(=O)n(Cc3ccc(F)cc3)c2n1`, the outcome under setting [1] is “inactive [dye equivalency, Compound Type: qHTS ECL - Pharmacopeia]”.

On to `CCOC(=O)CSc1nnc(-c2ccncc2)o1`, for which the outcome under setting [1] is “inactive [dye equivalency, Compound Type: qHTS ECL - DPISMR]”.

For the compound `c1ccc(-n2ncc3c2ncn2c(C4CCCCC4)nnc32)cc1`, the outcome under setting [1] was “inactive [dye equivalency, Compound Type: qHTS ECL - DPISMR]”.

With `Cn1c(=O)c(CCc2ccccc2)nc2cnc(Nc3ccccc3)nc21`, the outcome under setting [1] is “inactive [dye equivalency, Compound Type: qHTS ECL - Pharmacopeia]”.

Consider `COc1cc(OC)cc(C(=O)Nc2ccc(-c3nc4ccccc4o3)c(O)c2)c1`, for which the result under setting [1] was inactive.

Turning to `CCOC(=O)Nc1ccccc1N1C(=O)c2ccccc2C1=O`, under setting [1], the result was inactive.

In the case of `CCCN1C(=O)C(NS(=O)(=O)c2ccc(N)cc2)(C(F)(F)F)C(C(=O)OC)=C1C` (centres undefined), the outcome under setting [1] was “inactive [dye equivalency, Compound Type: qHTS ECL - DPISMR]”.

For the compound `c1cncc(-c2nc(N3CCNCC3)c3ccccc3n2)c1`, the outcome under setting [1] is “inactive [dye equivalency, Compound Type: qHTS ECL - Pharmacopeia]”.

Take `CCOC(=O)c1cc2n(c1C)-c1ccccc1C2=O`: the result under setting [1] was inactive.

Regarding `CCOC(=O)N1CCN(C(=O)c2ccc3nc4cc(Cl)ccc4c(=O)n3c2)CC1`, the result under setting [1] was inactive.

As to `COc1ccc(OCC(=O)OCCN(C)C)cc1`, the result under setting [1] was inactive.

As to `O=C(CSc1nnc(-c2ccncc2)n1C1CCCCC1)Nc1ccccc1`, under setting [1], the result was inactive.

Turning to `Cc1noc(C)c1C(=O)OCC(=O)/C=C1\N(C)c2ccccc2C1(C)C`, the outcome under setting [1] was inactive.

Take `Brc1ccc(Nc2c3c(nc4ncnn24)CCC3)cc1`: the outcome under setting [1] was inactive.

As for `CCC(=O)Nc1ccc(C(=O)Nc2ccc3c(c2)C(=O)N(CC2CCCO2)C3=O)cc1` (centres undefined), under setting [1], the outcome was “inactive [dye equivalency, Compound Type: qHTS ECL - DPISMR]”.

Regarding `COCCn1c(=O)c(-c2cccs2)nc2cnc(N3CCN(C)CC3)nc21`, the outcome under setting [1] was “inactive [dye equivalency, Compound Type: qHTS ECL - Pharmacopeia]”.

Take `CS(=O)(=O)c1ccc2nc(NC(=O)CN3CCCCCC3)sc2c1`: the outcome under setting [1] was inactive.

As for `CN1CCN(S(=O)(=O)c2ccc3[nH]cc(C(=O)O)c(=O)c3c2)CC1`, the outcome under setting [1] is “inactive [dye equivalency, Compound Type: qHTS ECL - DPISMR]”.

In the case of `CC(=O)c1sc2nc(SCC(=O)N3CCCCC3)[nH]c(=O)c2c1C`, under setting [1], the outcome is “inactive [dye equivalency, Compound Type: qHTS ECL - DPISMR]”.

`O=C(N1CCOCC1)N1CCOCC1`: the result under setting [1] was inactive.

As for `COc1ccc(C(=O)N2CCC[C@@]3(CCN(C(=O)NC(C)C)C3)C2)cc1`, the outcome under setting [1] was “inactive [dye equivalency, Compound Type: qHTS ECL - Pharmacopeia]”.

`O=c1c(CCc2ccccc2)nc2cnc(N3CCNCC3)nc2n1Cc1cccs1`: the outcome under setting [1] is “inactive [dye equivalency, Compound Type: qHTS ECL - Pharmacopeia]”.

Regarding `O=C(Nc1nn(Cc2ccccc2F)cc1Br)c1cccs1`, the outcome under setting [1] was “inactive [dye equivalency, Compound Type: qHTS ECL - DPISMR]”.

In the case of `COC(=O)[C@H](Cc1ccccc1)NC(=O)Nc1ccc(S(N)(=O)=O)cc1`, under setting [1], the outcome was “inactive [dye equivalency, Compound Type: qHTS ECL - DPISMR]”.

For the compound `N#Cc1ccc(CN2CCCC3(CCN(C(=O)c4ccco4)CC3)C2)cc1`, the outcome under setting [1] is “inactive [dye equivalency, Compound Type: qHTS ECL - Pharmacopeia]”.

Turning to `O=C(c1ccco1)N1CCN(CC(=O)N(C2CCCCC2)C2CCS(=O)(=O)C2)CC1` (centres undefined), the outcome under setting [1] was inactive.

As to `CCOc1ccc(OCC)c(NC(=O)CN(C)S(=O)(=O)c2cccc3nsnc23)c1`, the result under setting [1] was inactive.

On to `O=c1c(-c2ccc(F)cc2)nc2cnc(N3CCOCC3)nc2n1-c1ccccc1`, for which, under setting [1], the outcome is “inactive [dye equivalency, Compound Type: qHTS ECL - Pharmacopeia]”.

For `CN1CCN(C(=O)C2C3C=CC(C3)C2C(=O)O)CC1` (centres undefined), the result under setting [1] was inactive.
